# Test results published in the supplement of paper PMC10941209.
# System: HFF
# Assay: cell viability relative to DMSO control; higher = less cytotoxic
# Details: 1 µM; 72 h
# Method: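 Single-dose cytotoxicity screen of the MMV Pandemic Response Box at 1 uM on human foreskin fibroblasts (HFF), 72 h at 37 C. Viability measured by MTT (OD 550 nm) and normalised to the DMSO control (% survival).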
row,SMILES,cell viability [%]
1,Oc1ccc(NCc2ccccc2OCc2ccccc2)cc1,70.1
2,CC1(C)C[C@H]1C(=O)N/C(=C\CCCCSC[C@@H](N)C(=O)O)C(=O)O,71.5
3,Oc1ccc2[nH]c(-c3ccccc3)nc2c1,69.2
4,CC(C)(C)c1cc(CCC(=O)N2CCC2)cc(C(C)(C)C)c1O,72.6
5,Cc1ncc([N+](=O)[O-])n1CC(C)O (configuration not stated),68.8
6,Nc1nc(F)nc2c1ncn2[C@H]1O[C@@H](CO)[C@H](O)[C@@H]1O,65
7,O=P(O)(O)C(CCCc1cccc(Oc2ccccc2)c1)S(=O)(=O)O (configuration not stated),74.4
8,CC(=O)Oc1ccccc1C(=O)Nc1ncc([N+](=O)[O-])s1,62.8
9,COc1nc2ccc(Br)cc2cc1[C@@H](c1ccccc1)[C@@](O)(CCN(C)C)c1cccc2ccccc12,72.3
10,CCCCCCC1c2ccc(O)cc2Oc2cc(O)ccc21,72.2
11,O=C(Nc1ccc(N2CCN(C(=O)c3ccccc3)CC2)cc1)c1ccc2c(c1)OCO2,60.1
12,Cc1nc(Nc2ccc(F)cc2)nc(N2CCc3ccccc3C2C)c1C (configuration not stated),65.9
13,CC(C)(C)c1ccc(C(=O)NC(=O)N2CCCc3ccccc32)cc1,63.5
14,COc1ccc2c(c1)cc(CNC(=O)c1cc3ccccc3o1)n2CC(=O)O,62.5
15,N[C@H]1CCC[C@H]1C(=O)O,70.6
16,CCOc1ccc(C(=O)NCCc2ccccc2)cc1,63.9
17,Cc1ccc(C)c(OCCCCCCN2C[C@H](O)[C@@H](O)[C@H](O)[C@H]2CO)c1,64.6
18,O=C1C=C(c2ccccc2)S(=O)(=O)c2ccccc21,67.5
19,NCCCc1ccccc1C(=O)Nc1ncc([N+](=O)O)s1,65

row,SMILES,cell viability [%]
1,CC#C[C@]1(O)CC[C@H]2[C@@H]3CCC4=CC(=O)CCC4=C3[C@@H](c3ccc(N(C)C)cc3)C[C@@]21C,52
2,Cc1cc(C)n(O)c(=O)c1,68.5
3,CC(C)C(=O)N[C@H]1[C@H]([C@H](O)[C@H](O)CO)OC(C(=O)O)=C[C@@H]1N=[N+]=[N-],56.6
4,CC[C@H](CO)Nc1nc(NCc2ccccc2)c2ncn(C(C)C)c2n1,68.9
5,O=C(Nc1nnc(-c2ccccc2)o1)c1ccc(F)cc1,65.2
6,CC(C)Oc1ccc(-c2nc(-c3cccc4c3CC[C@@H]4NCCO)no2)cc1C#N,65.4
7,CC(C)(C)NC(=O)[C@@H]1CN(Cc2cnc3occc3c2)CCN1C[C@@H](O)C[C@@H](Cc1ccccc1)C(=O)N[C@H]1c2ccccc2C[C@H]1O,72.6
8,O=[N+]([O-])/C(Br)=C/c1ccc(Br)o1,63.2
9,CCCCSc1nc(N)c2[nH]c(=O)c(=O)n(Cc3ccccc3)c2n1,67.5
10,O=C(NNC(=S)Nc1ccc(Cl)cc1)c1ccncc1,64.2
11,O=S(=O)(Nc1ccc(-n2cccc2)cc1)c1ccc(Cl)c(Cl)c1,64.5
12,CC(C)(C)c1cc(C(=O)/C(C#N)=N/Nc2cccc(Cl)c2)no1,53
13,N#C/C(=C1/SC[C@H](c2ccc(Cl)cc2Cl)S1)n1ccnc1,74.7
14,CCc1nc(N)nc(N)c1C#CC(C)c1cc(OC)cc(-c2ccncc2)c1 (configuration not stated),79.3
15,Cc1cc(-c2ccccc2)c(C(=O)C(=O)Nc2ccc(N3CCN(c4ncc(F)cn4)CC3)cc2)n1C,76.8
16,CCCCCCCCCN1C[C@@H](O)[C@H](O)[C@@H](O)[C@@H]1CO,84.2
17,CCn1cc(C(=O)O)c(=O)c2cc(F)c(N3CCNC(C)C3)c(F)c21 (configuration not stated),71.2
18,CC[C@@]1(O)C(=O)OCc2c1cc1n(c2=O)Cc2cc3c([N+](=O)[O-])cccc3nc2-1,53.1
